Reference: PubChem BioAssay AID1224855 (National Center for Advancing Translational Sciences (NCATS), 2016)
Inconclusive results are not listed. The source made the active and inactive calls. Calls come from the whole dose curve; as a rule, active = well fitted inhibition curve with a large enough effect; inconclusive = small, poorly fitted or top-dose-only effect; inactive = no such curve, though single readings can be large or run the other way.

Assay: Confirmation assay for measurement of the activity of small molecule inhibitors on Zika virus induced Caspase-3 activity in human iPSC derived neural progenitor cells (hNPCs)
Settings: hNPC ZIKV-induced caspase-3/7, Caspase-Glo luminescence, 6 h; series mostly up to 46.1 µM
Source text: National Center for Advancing Translational Sciences [NCATS] Johns Hopkins University School of Medicine Florida State University Assay Overview: Increase in the Caspase-3 activity indicates an activation of apoptosis cell death pathway caused by Zika virus infection in certain types of neuronal cells including human neural progenitor cells (hNPCs), astrocytes, and astrocytoma cell line (SNB-19). This cell-based caspase-3 activity assay measures the increased caspase-3 activity in the human iPSC derived neural progenitor cells (hNPCs) after a 6-hour Zika virus infection with a luminescence readout. A decrease in the luminescence signal in this assay by small molecule treatment indicates an inhibitory effect of that small molecule on the Zika virus induced caspase-3 activity that may correlate with its effect on reduction of Zika virus caused cell death.
Assay Protocol Summary: The medium for hNPCs consists of DMEM/F12, N2 supplement (ThermoFisher, Cat.# 17502048), NEAA (ThermoFisher, Cat. # 11140050), 2 ug/ml heparin, 2 uM cyclopamine, and B27 (ThermoFisher, Cat. # 17504044). A Caspase-Glo 3/7 assay kit (catalog number G8092; Promega, Madison, WI) was used to detect caspase-3 activity induced by Zika virus infection in human cells. The reagent mixture was reconstituted as described in the protocol from the manufacturer. Polystyrene tissue culture treated and PDL coated white plates were obtained from Greiner Bio-One (Monroe, NC). Cells were seeded in 384- or 1536-well assay plates and cultured at 37 C with 5% CO2 for 16 to 20 hours. The typical cell seeding density in the 1536-well plate assay is 350 cells/well in 3 ul medium for hNPCs in tissue culture treated plates. Compounds were added to cells and incubated for one hour before addition of ZIKV solution to cells (2 FFU/cell). After incubation at 37 C with 5% CO2 for 6 hours, the reagent mixture of Caspase-Glo 3/7 assay kit was added to each well, followed by incubation at room temperature for 30 minutes. The luminescence intensity of the assay plates was measured using a ViewLux plate reader (PerkinElmer). Data were normalized by using the cell-containing wells without ZIKV as a negative control (0% induction of caspase 3/7 activity) and wells containing ZIKV infected cells (Caspase-3 activity induced) as a positive control (100% induction of caspase 3 activity). The percentage inhibitions of the increased Caspase-3 activity by small molecule inhibitors were then calculated.

Potency, inactive:
N[C@H](CSC(c1ccccc1)(c1ccccc1)c1ccccc1)C(=O)O, Cc1c(N)c(=O)n(-c2ccccc2)n1C, CNC1[C@H](O)C(O[C@@H]2C(O)C(O[C@H]3O[C@H]([C@@H](C)NC)CC[C@H]3N)[C@@H](N)C[C@H]2N)OC[C@]1(C)O (stereo not given in full), COc1cc(NC(C)CCCN)c2ncccc2c1 (stereo not given), O=S(=O)(O)CCSSCCS(=O)(=O)O, C=CCCCCCCCCC(=O)O, O[C@@H](COc1cccc2ncccc12)CN1CCN(C2c3ccccc3[C@@H]3[C@H](c4ccccc42)C3(F)F)CC1 (stereo not given in full), CN(C)c1cc(NC(=O)CNC(C)(C)C)c(O)c2c1C[C@@H]1C[C@H]3[C@H](N(C)C)C(=O)C(C(N)=O)=C(O)[C@@]3(O)C(=O)C1=C2O, COc1cc2nc(-c3ccc(N4CCN(C)CC4)cc3)nc(NCCN3CCOCC3)c2cc1OC, Cc1[nH]c(C=C2C(=O)Nc3ccccc32)c(C)c1CCC(=O)O, CCN1/C(=C/C=C/c2sc3ccccc3[n+]2CC)Sc2ccccc21, NC1CCC(Nc2nc(Nc3ccc(C(=O)N4CCCCC4)cc3)c3ncn(-c4cccc(F)c4)c3n2)CC1 (stereo not given), CO[C@H]1C(=O)[C@]2(C)[C@@H](OC)C[C@H]3OC[C@@]3(OC(C)=O)[C@H]2[C@H](OC(=O)c2ccccc2)[C@]2(O)C[C@H](OC(=O)[C@H](O)[C@@H](NC(=O)OC(C)(C)C)c3ccccc3)C(C)=C1C2(C)C, COc1ccc(CC2=NN3C([C@@H](CCc4ccccc4)[C@@H](C)O)=NC(C)C3C(=O)N2)cc1OC (stereo not given in full), Cc1ccc(C(=O)c2ccc(CC(=O)O)n2C)cc1, O=C(O)Cc1ccc(-c2ccccc2)cc1, CN(C)c1ccc(N=NS(=O)(=O)O)cc1

Potency, active:
CN(C)c1ccc(/C=C2\C(=O)Nc3ccccc32)cc1 7.74 µM, CN1CC(=O)N/C1=N/C(=O)Nc1cccc(Cl)c1 4.35 µM, O=C(/C=C/c1ccc(O)cc1)c1ccc(O)cc1O 1.73 µM, Nc1ccc(N=Nc2ccccc2)c(N)n1 15.5 µM, COCCn1c2c([n+](Cc3cnccn3)c1C)C(=O)c1ccccc1C2=O 6.15 µM, COc1cccc(-c2cc(=O)c3ccccc3o2)c1N 4.89 µM, O=C1c2ccccc2-[n+]2ccc3c([nH]c4ccccc43)c21 9.75 µM, O=C1C[C@@H](c2ccc(O)cc2)Oc2cc(O)cc(O)c21 17.3 µM, CC(O)=C(C#N)C(=O)Nc1ccc(C(F)(F)F)cc1 0.774 µM, Clc1ccccc1-c1nc(-c2ccncc2)no1 4.35 µM, CC(C(=O)O)c1ccc(C(=O)c2ccccc2)s1 (stereo not given) 6.9 µM, O=C(c1ccccc1)c1ccc2n1CCC2C(=O)O (stereo not given) 13.8 µM, Oc1ccc(/C=C/c2cc(O)cc(O)c2)cc1 6.15 µM, N#C/C(=C\c1ccc(O)c(O)c1)C(=O)Nc1ccccc1 15.5 µM, COc1ccc(C=CC(=O)Nc2ccccc2C(=O)O)cc1OC 17.3 µM, CC(C)Oc1ccc2c(=O)c(-c3ccccc3)coc2c1 6.15 µM, NC(=O)c1cccc2[nH]c(-c3ccc([C@H]4CCCN4)cc3F)nc12 13.8 µM, c1ccc2[nH]c(-c3cscn3)nc2c1 9.75 µM, O=C(Nc1ccc([N+](=O)[O-])cc1Cl)c1cc(Cl)ccc1O 1.73 µM, CN(C)CCCSc1ccccc1NC(=O)/C=C/c1ccccc1 17.3 µM, CC(=Cc1ccccc1)C=C1SC(=S)N(CC(=O)O)C1=O 15.5 µM, Cc1ccc(O)c(-n2nc3ccccc3n2)c1 4.35 µM, COc1ccc(-c2cc(=O)c3c(O)cc(O)cc3o2)cc1O 9.75 µM
